# Experimental data: the supplement of paper PMC9023506
# Counter-ions that a name gives are not always drawn.
# System: Danio rerio larvae (5 dpf)
# Assay: activity during period 15 (no stimuli), difference vs DMSO (percentage points (treated minus DMSO)); higher = more of the behaviour than the DMSO vehicle control
# Conditions: 10 µM; exposure time: 3 h pre-incubation + 3 h imaging
# Procedure: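 5-dpf wild-type zebrafish larvae were imaged in 96-well plates. They were treated with 190 Tocris FDA-approved drugs at 10 µM (1 µl/ml DMSO) for 3 h before and 3 h during imaging at 28.5 °C, 48 larvae per drug. Automated image analysis gave % time moving and optomotor responses. Values are drug group mean minus DMSO vehicle mean (n=844), in percentage points, for 10 behaviours.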
row,Structure (SMILES),activity during period 15
1,CC1(C)O[C@@H]2[C@@H](CO[C@@]3(COS(N)(=O)=O)OC(C)(C)O[C@@H]23)O1 [Topiramate],3.85
2,CC(=O)O[C@]1(C(C)=O)CC[C@H]2[C@@H]3C=C(C)C4=CC(=O)CC[C@]4(C)[C@H]3CC[C@@]21C [Megestrol Acetate],-0.283
3,Cn1nnc2c(C(N)=O)ncn2c1=O [Temozolomide],2.03
4,CCc1ccc(CCOc2ccc(CC3SC(=O)NC3=O)cc2)nc1 (stereo not given) [Pioglitazone hydrochloride],-0.879
5,CC(C)c1nc(N(C)S(C)(=O)=O)nc(-c2ccc(F)cc2)c1/C=C/[C@@H](O)C[C@@H](O)CC(=O)O [Rosuvastatin calcium],15.5
6,CN(C)CC/C=C1/c2ccccc2COc2ccc(CC(=O)O)cc21 [Olopatadine hydrochloride],-6.62
7,CCc1c2c(nc3ccc(OC(=O)N4CCC(N5CCCCC5)CC4)cc13)-c1cc3c(c(=O)n1C2)COC(=O)[C@]3(O)CC,-8.3
8,Cc1ccccc1C(=O)Nc1ccc(C(=O)N2CCCC(O)c3cc(Cl)ccc32)c(C)c1 (stereo not given) [Tolvaptan],-8.09
9,CC(C)(C(=O)c1cccnc1)c1cccnc1 [Metyrapone],-7.26
10,COc1ccccc1OCCNCC(O)COc1cccc2[nH]c3ccccc3c12 (stereo not given) [Carvedilol],-6.43
11,Cc1cn([C@H]2C=C[C@@H](CO)O2)c(=O)[nH]c1=O [Stavudine],-0.445
12,NS(=O)(=O)Cc1noc2ccccc12 [Zonisamide],-7.11
13,C[C@]12CC[C@@H]3c4ccc(O)cc4C[C@@H](CCCCCCCCC[S+]([O-])CCCC(F)(F)C(F)(F)F)[C@H]3[C@@H]1CC[C@@H]2O (stereo not given in full),4.53
14,CNC(=O)c1cc(Oc2ccc(NC(=O)Nc3ccc(Cl)c(C(F)(F)F)c3)cc2)ccn1 [Sorafenib],8.65
15,OC(c1cc(C(F)(F)F)nc2c(C(F)(F)F)cccc12)C1CCCCN1 (stereo not given) [Mefloquine hydrochloride],-1.13
16,Clc1ccc(COC(Cn2ccnc2)c2ccc(Cl)cc2Cl)c(Cl)c1 (stereo not given) [Miconazole nitrate],-12.8
17,N#Cc1ccc(C(c2ccc(C#N)cc2)n2cncn2)cc1 [Letrozole],0.514
18,CC(C)CN(C[C@@H](O)[C@H](Cc1ccccc1)NC(=O)O[C@H]1CO[C@H]2OCC[C@H]21)S(=O)(=O)c1ccc(N)cc1 [Darunavir],11.1
19,Cc1cccc(C)c1OCC(C)N (stereo not given) [Mexiletine hydrochloride],6.49
20,CO[C@H]1/C=C/O[C@@]2(C)Oc3c(C)c(O)c4c(O)c(c5c(nc6cc(C)ccn65)c4c3C2=O)NC(=O)/C(C)=C\C=C\[C@H](C)[C@H](O)[C@@H](C)[C@@H](O)[C@@H](C)[C@H](OC(C)=O)[C@@H]1C [Rifaximin],-11.6

row,Structure (SMILES),activity during period 15
1,CNS(=O)(=O)Cc1ccc2[nH]cc(CCN(C)C)c2c1 [Sumatriptan succinate],3.89
2,CC(=O)S[C@@H]1CC2=CC(=O)CC[C@]2(C)[C@H]2CC[C@@]3(C)[C@@H](CC[C@@]34CCC(=O)O4)[C@H]12 [Spironolactone],-1.27
3,CN1CCC[C@@H]1Cc1c[nH]c2ccc(CCS(=O)(=O)c3ccccc3)cc12 [Eletriptan hydrobromide],-0.424
4,Nc1cc(N2CCCCC2)nc(N)[n+]1[O-] [Minoxidil],6.89
5,CC(C)[C@H]1CC[C@H](C(=O)N[C@H](Cc2ccccc2)C(=O)O)CC1 [Nateglinide],-0.384
6,CC(C)N(CCCCOCC(=O)NS(C)(=O)=O)c1cnc(-c2ccccc2)c(-c2ccccc2)n1 [Selexipag],6.35
7,CCOC(=O)C1=C(COCCN)NC(C)=C(C(=O)OC)C1c1ccccc1Cl (stereo not given) [Amlodipine besylate],3.16
8,CC(C)C(=O)Nc1ccc([N+](=O)[O-])c(C(F)(F)F)c1 [Flutamide],-0.963
9,OCc1cc(C(O)CNCCCCCCOCCCCc2ccccc2)ccc1O (stereo not given) [Salmeterol xinafoate],23.9
10,CC(=O)Oc1ccccc1C(=O)O [Aspirin],-1.19
11,C#CCN[C@@H]1CCc2ccccc21 [Rasagiline mesylate],-1.03
12,CN1CCN(CCCN2c3ccccc3Sc3ccc(Cl)cc32)CC1 [Prochlorperazine dimaleate],16.6
13,CCOC(=O)[C@H](CCc1ccccc1)N[C@@H](C)C(=O)N1[C@H](C(=O)O)C[C@@H]2CCC[C@@H]21 [Ramipril],-2.34
14,CC(C)C(=O)OCC(=O)[C@@]12O[C@H](C3CCCCC3)O[C@@H]1C[C@H]1[C@@H]3CCC4=CC(=O)C=C[C@]4(C)[C@H]3[C@@H](O)C[C@@]12C [Ciclesonide],-5.84
15,CC(C)OC(=O)C(C)(C)Oc1ccc(C(=O)c2ccc(Cl)cc2)cc1 [Fenofibrate],6.23
16,CCOc1cc(CC(=O)N[C@@H](CC(C)C)c2ccccc2N2CCCCC2)ccc1C(=O)O [Repaglinide],-1.47
17,COc1cc2nccc(Oc3ccc(NC(=O)C4(C(=O)Nc5ccc(F)cc5)CC4)cc3)c2cc1OC,16.2
18,COc1cc([C@@H]2c3cc4c(cc3[C@@H](O[C@@H]3O[C@@H]5CO[C@@H](C)O[C@H]5[C@H](O)[C@H]3O)[C@H]3COC(=O)[C@H]23)OCO4)cc(OC)c1O [Etoposide],-4.13
19,CCOC(=O)C1=C(C)NC(C)=C(C(=O)OC)C1c1cccc(Cl)c1Cl (stereo not given) [Felodipine],-11.6
20,CCCN(CCc1cccs1)[C@H]1CCc2c(O)cccc2C1 [Rotigotine hydrochloride],-35.4
